What follows are molecules tested against Protein kinase C eta type (Homo sapiens) (UniProt P24723). Details: at 0.1 µM.
Protein kinase C eta type (Homo sapiens), sequence (P24723 whole entry): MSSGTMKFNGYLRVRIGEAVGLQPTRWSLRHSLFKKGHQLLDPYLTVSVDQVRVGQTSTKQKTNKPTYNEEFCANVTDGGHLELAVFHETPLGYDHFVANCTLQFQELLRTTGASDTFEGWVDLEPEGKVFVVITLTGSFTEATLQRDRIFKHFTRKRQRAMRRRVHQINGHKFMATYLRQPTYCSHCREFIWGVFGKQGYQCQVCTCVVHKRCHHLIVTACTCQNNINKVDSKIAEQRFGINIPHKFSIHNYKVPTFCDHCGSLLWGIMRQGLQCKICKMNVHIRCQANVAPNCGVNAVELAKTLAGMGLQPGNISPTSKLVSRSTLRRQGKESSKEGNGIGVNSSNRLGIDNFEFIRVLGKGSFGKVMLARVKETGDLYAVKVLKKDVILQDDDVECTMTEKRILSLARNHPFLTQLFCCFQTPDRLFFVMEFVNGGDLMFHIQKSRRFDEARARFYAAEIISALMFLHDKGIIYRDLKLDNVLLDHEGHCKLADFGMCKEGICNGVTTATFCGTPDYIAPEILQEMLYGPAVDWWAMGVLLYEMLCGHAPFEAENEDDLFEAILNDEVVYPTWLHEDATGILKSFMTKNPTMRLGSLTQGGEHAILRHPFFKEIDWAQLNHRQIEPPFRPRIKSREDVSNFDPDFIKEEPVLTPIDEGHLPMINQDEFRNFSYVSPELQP
`COc1ccc(-c2coc3ncnc(N)c23)cc1` was tested, and the inhibition was 3.06%. `Cc1cc(O)cc(C)c1/C=C/c1cncc(-c2nn[nH]n2)c1` gave an inhibition of 1%. For `NCc1ccc(-c2nc(-c3ccc(Cl)c(O)c3)c(-c3ccncc3)[nH]2)cc1`, the inhibition was 1.93%. With `Cc1ccc(C(=O)NC2CCCCC2)cc1-c1ccc(C(=O)NCC2CC2)cc1` the inhibition was 3.2%. In the case of `COc1cccc(-n2ncc3c(N/N=C/c4cccc(F)c4)ncnc32)c1`, the inhibition is reported as 0.06%. `[O-][S+]1CCN(Cc2ccc(-c3ccc4ncnc(Nc5ccc(OCc6ccccc6)c(F)c5)c4c3)o2)CC1` gave an inhibition of 0.68%. `COc1cc2c(cc1Nc1nc(N3CCc4ccccc43)c3cc[nH]c3n1)N(C(=O)CN(C)C)CC2` was tested, and the inhibition was 3.35%. Work on `COc1cc2ncn(-c3cc(OCc4ccccc4Cl)c(C(N)=O)s3)c2cc1OC` yielded an inhibition of 1.47%. For `COc1ccccc1Nc1ncc(-c2ccccc2)o1`, the inhibition was 7.06%. For `c1cnn2ncc(-c3ccnc(Nc4ccc5c(c4)OCCO5)n3)c2c1`, the inhibition was 4.51%. `CS(=O)(=O)CCN(CC#N)Cc1ccc(-c2ccc3ncnc(Nc4ccc(OCc5cccc(F)c5)c(Cl)c4)c3c2)o1` showed an inhibition of 2.38%. Work on `CS(=O)(=O)CCNCc1ccc(-c2ccc3ncnc(Nc4ccc(OCc5cccc(F)c5)c(C(F)(F)F)c4)c3c2)o1` yielded an inhibition of 4.51%. Work on `COc1ccc(-c2nn3ncccc3c2-c2ccnc(Nc3ccc(Cl)c(C(F)(F)F)c3)n2)cc1` yielded an inhibition of 2.79%. Work on `CCn1c(-c2nonc2N)nc2ccncc21` yielded an inhibition of 1.11%. With `Nc1ncnc2occ(-c3ccc(NC(=O)Nc4cccc(C(F)(F)F)c4)cc3)c12` the inhibition was 0.55%. `CC(C)=Cc1cccc2c1/C(=N/Nc1ccc(S(N)(=O)=O)cc1)C(=O)N2` was tested, and the inhibition was 0.51%. `Fc1cccc(COc2ccc(Nc3ncnc4cc(-c5ccc[nH]5)sc34)cc2Cl)c1` gave an inhibition of 2.87%. In the case of `CCN1CCC(CC(=O)Nc2n[nH]c3nc(-c4cccs4)c(Br)cc23)CC1`, the inhibition is reported as -3.78%. Work on `NC(=O)c1ccc(-c2nc(-c3ccccn3)c(-c3ccc4c(c3)OCO4)[nH]2)cc1` yielded an inhibition of -0.32%. `CCn1c(-c2nonc2N)nc2c(C#CC(C)(C)O)nc(OC[C@@H](N)c3ccccc3)cc21` was tested, and the inhibition was 81.4%. Molecule `CCn1c(-c2nonc2N)nc2cncc(C(=O)N3CC[C@H](N)C3)c21` has an inhibition of 51.2%. `Cc1ccc(NC(=O)c2ccnc(N3CCCC3)c2)cc1-c1ccc(C(=O)NCC2CC2)cc1` gave an inhibition of 5.39%. Molecule `COc1cc(C)c(NC(=O)CN(C)C)cc1Nc1nc(Nc2cccc(F)c2C(N)=O)c2cc[nH]c2n1` has an inhibition of 1.08%. Molecule `CCn1c(-c2nonc2N)nc2cnc(Oc3cccc(NC(=O)c4ccc(OCCN5CCOCC5)cc4)c3)cc21` has an inhibition of 71.2%. In the case of `Nc1nc(-c2ccc3c(c2)C(=Cc2cc(Br)c(O)c(Br)c2)C(=O)N3)cs1`, the inhibition is reported as -1.62%. `COc1ccc(-c2ccncc2)cc1C(N)=O` was tested, and the inhibition was 3.72%. Molecule `CC1=C(C(=O)Nc2ccc3[nH]ncc3c2)C(c2ccc(Cl)c(Cl)c2)CC(=O)N1` (stereo not drawn) has an inhibition of 0.22%. `Fc1cccc(COc2ccc(Nc3ncnc4sc(-c5cccs5)cc34)cc2Cl)c1` showed an inhibition of 1.43%. For `CN1CCC(C(=O)Nc2n[nH]c3nnc(-c4ccccc4)cc23)CC1`, the inhibition was 4.63%. `Cc1nn(C)c2cc(N(C)c3ccnc(Nc4cccc(S(N)(=O)=O)c4)n3)ccc12` showed an inhibition of 4.55%. In the case of `COC(=O)Nc1nc2cc(Oc3ccc(NC(=O)Nc4cccc(C(=O)O)c4)cc3)ccc2[nH]1`, the inhibition is reported as -0.35%. `CS(=O)(=O)CCNCc1nc(-c2ccc3ncnc(Nc4ccc(F)c(Cl)c4)c3c2)cs1` gave an inhibition of 1.59%. Molecule `CS(=O)(=O)CCNCc1ccc(-c2ccc3ncnc(Nc4ccc(OCc5ccccc5)c(Cl)c4)c3c2)o1` has an inhibition of 1.32%. Work on `COC(=O)Nc1nc2cc(Oc3cccc(NC(=O)Nc4cc(C(F)(F)F)ccc4F)c3)ccc2[nH]1` yielded an inhibition of 0.61%.

The molecules below were run against Protein kinase C eta type (Homo sapiens) (UniProt P24723). Details: at 1 µM.
For `COc1ccc(-c2coc3ncnc(N)c23)cc1`, the inhibition was 2.62%. `Cc1cc(O)cc(C)c1/C=C/c1cncc(-c2nn[nH]n2)c1` was tested, and the inhibition was 5.67%. In the case of `NCc1ccc(-c2nc(-c3ccc(Cl)c(O)c3)c(-c3ccncc3)[nH]2)cc1`, the inhibition is reported as 3.81%. For `Cc1ccc(C(=O)NC2CCCCC2)cc1-c1ccc(C(=O)NCC2CC2)cc1`, the inhibition was -0.62%. Work on `COc1cccc(-n2ncc3c(N/N=C/c4cccc(F)c4)ncnc32)c1` yielded an inhibition of 3.37%. `[O-][S+]1CCN(Cc2ccc(-c3ccc4ncnc(Nc5ccc(OCc6ccccc6)c(F)c5)c4c3)o2)CC1` gave an inhibition of 0.14%. For `COc1cc2c(cc1Nc1nc(N3CCc4ccccc43)c3cc[nH]c3n1)N(C(=O)CN(C)C)CC2`, the inhibition was -0.3%. `COc1cc2ncn(-c3cc(OCc4ccccc4Cl)c(C(N)=O)s3)c2cc1OC` was tested, and the inhibition was 2.19%. With `COc1ccccc1Nc1ncc(-c2ccccc2)o1` the inhibition was 7.33%. `c1cnn2ncc(-c3ccnc(Nc4ccc5c(c4)OCCO5)n3)c2c1` showed an inhibition of 8.26%. `CS(=O)(=O)CCN(CC#N)Cc1ccc(-c2ccc3ncnc(Nc4ccc(OCc5cccc(F)c5)c(Cl)c4)c3c2)o1` gave an inhibition of 1.49%. For `CS(=O)(=O)CCNCc1ccc(-c2ccc3ncnc(Nc4ccc(OCc5cccc(F)c5)c(C(F)(F)F)c4)c3c2)o1`, the inhibition was 4.84%. In the case of `COc1ccc(-c2nn3ncccc3c2-c2ccnc(Nc3ccc(Cl)c(C(F)(F)F)c3)n2)cc1`, the inhibition is reported as 2.3%. `CCn1c(-c2nonc2N)nc2ccncc21` was tested, and the inhibition was 5.32%. For `Nc1ncnc2occ(-c3ccc(NC(=O)Nc4cccc(C(F)(F)F)c4)cc3)c12`, the inhibition was 6.96%. `CC(C)=Cc1cccc2c1/C(=N/Nc1ccc(S(N)(=O)=O)cc1)C(=O)N2` was tested, and the inhibition was 2.14%. Work on `Fc1cccc(COc2ccc(Nc3ncnc4cc(-c5ccc[nH]5)sc34)cc2Cl)c1` yielded an inhibition of 4.5%. In the case of `CCN1CCC(CC(=O)Nc2n[nH]c3nc(-c4cccs4)c(Br)cc23)CC1`, the inhibition is reported as 0.16%. `NC(=O)c1ccc(-c2nc(-c3ccccn3)c(-c3ccc4c(c3)OCO4)[nH]2)cc1` was tested, and the inhibition was -0.29%. `CCn1c(-c2nonc2N)nc2c(C#CC(C)(C)O)nc(OC[C@@H](N)c3ccccc3)cc21` showed an inhibition of 96.8%. For `CCn1c(-c2nonc2N)nc2cncc(C(=O)N3CC[C@H](N)C3)c21`, the inhibition was 88.3%. Molecule `Cc1ccc(NC(=O)c2ccnc(N3CCCC3)c2)cc1-c1ccc(C(=O)NCC2CC2)cc1` has an inhibition of 2.22%. `COc1cc(C)c(NC(=O)CN(C)C)cc1Nc1nc(Nc2cccc(F)c2C(N)=O)c2cc[nH]c2n1` gave an inhibition of 1.46%. `CCn1c(-c2nonc2N)nc2cnc(Oc3cccc(NC(=O)c4ccc(OCCN5CCOCC5)cc4)c3)cc21` was tested, and the inhibition was 94.9%. `Nc1nc(-c2ccc3c(c2)C(=Cc2cc(Br)c(O)c(Br)c2)C(=O)N3)cs1` showed an inhibition of -1.96%. With `COc1ccc(-c2ccncc2)cc1C(N)=O` the inhibition was 6.14%. In the case of `CC1=C(C(=O)Nc2ccc3[nH]ncc3c2)C(c2ccc(Cl)c(Cl)c2)CC(=O)N1` (stereo not drawn), the inhibition is reported as 14.1%. Work on `Fc1cccc(COc2ccc(Nc3ncnc4sc(-c5cccs5)cc34)cc2Cl)c1` yielded an inhibition of 1.98%. With `CN1CCC(C(=O)Nc2n[nH]c3nnc(-c4ccccc4)cc23)CC1` the inhibition was 5.6%. `Cc1nn(C)c2cc(N(C)c3ccnc(Nc4cccc(S(N)(=O)=O)c4)n3)ccc12` gave an inhibition of 2.34%. For `COC(=O)Nc1nc2cc(Oc3ccc(NC(=O)Nc4cccc(C(=O)O)c4)cc3)ccc2[nH]1`, the inhibition was 3.15%. `CS(=O)(=O)CCNCc1nc(-c2ccc3ncnc(Nc4ccc(F)c(Cl)c4)c3c2)cs1` showed an inhibition of 3.26%. Work on `CS(=O)(=O)CCNCc1ccc(-c2ccc3ncnc(Nc4ccc(OCc5ccccc5)c(Cl)c4)c3c2)o1` yielded an inhibition of -1.74%. `COC(=O)Nc1nc2cc(Oc3cccc(NC(=O)Nc4cc(C(F)(F)F)ccc4F)c3)ccc2[nH]1` showed an inhibition of -1.2%.

Reference: ChEMBL document CHEMBL1961873, “Compounds: GSK PKIS; Assays: Nanosyn kinase panel” (2012)
